# Bioassay records: PubChem BioAssay, Sanford-Burnham Center for Chemical Genomics
# tim23-1 inh = growth inhibitors of tim23-1 mutant yeast; S. cerevisiae tim23-1 growth, BacTiter-Glo luminescence, 24 h; inhibition, % at 20 µM; 1.3% of 330,000 active; AID 463212;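 active = growth inhibition of the mutant yeast at or above 50%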;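 also: temperature-sensitive mutant grown at 25 °C; plate controls were DMSO-treated mutant yeast for no effect and medium wells lacking yeast for full effect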
# TIM10 inh = inhibits growth of TIM10 yeast strain; S. cerevisiae TIM10 strain growth, BacTiter-Glo luminescence, 24 h; AID 463195; inhibition, % at 10 µM; 1.4% of 330,000 active;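 active = inhibition of 40% or more at the single tested concentration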;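 also: wild-type TIM10 isogenic control strain grown at permissive 25 °C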
# NALP3 yeast inh = NALP3 inhibition in yeast | Yeast reconstituted NLRP3/ASC/caspase-1, beta-gal luminescence, 24 h | inhibition, % at 10 µM | 0.39% of 330,000 active | AID 2825;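 active = inhibition of 50% or more; inactive = inhibition below 50%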;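 also: plate controls were induced DMSO wells for no effect and uninduced yeast grown without galactose for full effect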
# tim10-1 inh = growth inhibitors of tim10-1 mutant yeast; inhibition, % at 20 µM; 2.2% of 330,000 active; S. cerevisiae tim10-1 ts strain growth, BacTiter-Glo, 24 h;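 active = inhibition of at least 40%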;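 also: mutant grown at 25 °C; 0% = DMSO wells with yeast and 100% = wells holding no yeast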
# NALP1 inh = blocks the NALP1 inflammasome reconstituted in yeast | inhibition, % at 10 µM | AID 2071 | 0.61% of 280,000 active | S. cerevisiae NALP1/ASC/caspase-1 growth, X-gal OD620, 72 h; in the data active = inhibition mostly above about 24%, no sharp cut-off; inactive = mostly below about 32%
# tim23-1 confirm = confirmation of tim23-1 mutant yeast growth inhibitors; shares compounds with tim23-1 inh; S. cerevisiae tim23-1 growth, BacTiter-Glo luminescence, 24 h; inhibition, % at 20 µM; 83% of 4,400 active; AID 463218;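 active = inhibition above about 39% in either of two replicate wells at 20 µM, limit read from the data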;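 also: temperature-sensitive tim23-1 mutant grown at 25 °C; 0% = DMSO wells with yeast and 100% = medium wells without yeast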
# Numbers without * were called inactive; . = no result given. The list is not random: actives were taken first. Their share in the collection is about 4%.
SMILES,tim23-1 inh,TIM10 inh,NALP3 yeast inh,tim10-1 inh,NALP1 inh,tim23-1 confirm
COc1ccc(/C=C2\C(=O)OCc3cc(OC)c(OC)cc32)cc1OC,23,27,0,23,14,.
Cc1ccc(N2C(=O)C3C4C=CC(C4)C3C2=O)cc1 (centres undefined),6,1,7,2,20,.
COc1ccc2c(=O)c3c(=O)n(Cc4ccco4)c(-c4ccccc4)nc3oc2c1,59*,32,7,33,8,39*
CC1CCC(NC(=O)Cn2c(=O)oc3ccccc32)CC1 (centres undefined),15,4,-6,4,10,.
O=C(CCCN1C(=O)/C(=C/c2cccc(Br)c2)SC1=S)N1CCOCC1,53*,35,14,37,12,36
CCOC(=O)c1c(NS(C)(=O)=O)sc2c1CCC(C)C2 (centres undefined),57*,3,-4,39,10,40*
N#C/C(=C\c1ccccc1)C(=O)Nc1cccnc1,50*,14,-2,21,-4,50*
Cc1cc2cc(CCNC(=O)c3ccc(C)c([N+](=O)[O-])c3)c(=O)[nH]c2cc1C,9,10,19,0,25,.
O=C(Nc1cccc(OC(=O)c2ccc(Br)o2)c1)c1ccccc1,64*,36,22,24,8,57*
O=C1NC(=S)SC1=C1CCCCCC1,50*,3,28,24,-17,69*
Cc1cc(-c2ccc(C)c(S(=O)(=O)N3CCN(c4ccc([N+](=O)[O-])cc4)CC3)c2)on1,15,3,-3,22,3,.
CC(=O)NC(c1ccccc1)c1cc(Cl)c2cccnc2c1O (centres undefined),56*,4,36,15,1,67*
CCSc1nnc(NC(=O)[C@@H](NC(=O)c2ccc(C(C)(C)C)cc2)C(C)C)s1,18,14,3,14,17,.
O=C(COc1ccc(F)cc1)Nc1nc(-c2ccccn2)cs1,41,-6,44,22,.,.
c1csc(CNc2ncnc3ccc(-c4ccc5c(c4)OCCO5)cc23)c1,57*,37,8,30,.,45*
CSc1ccccc1NC(=O)COC(=O)c1cnc(C)cn1,-1,9,8,-9,.,.
Cc1[nH][nH]c(=O)c1C(c1ccc(-c2cccc(C(=O)O)c2)o1)c1c(C)[nH][nH]c1=O,12,6,2,8,-18,.
COc1cc(C(=O)NNC(=O)c2cc(S(=O)(=O)N(C)C)ccc2N2CCCC2)cc(OC)c1OC,2,0,9,-2,.,.
Cn1ccnc1C(OC(=O)c1ccccc1)C(F)(F)F (centres undefined),9,-3,19,3,9,.
CCCc1nc2sc3ccccc3c(=O)c2c(=O)n1Cc1ccc(OC)cc1,52*,18,17,33,6,45*
COc1ccc(C(C[N+](=O)[O-])c2c(-c3ccccc3)cc3ccccn23)cc1 (centres undefined),63*,38,1,40,.,78*
CCOC(=O)c1c(C=O)c2sc(C)cc2n1C,53*,-7,34,-1,4,45*
CCOC(=O)C1=CC[C@H]2c3c(c4ccccc4n3C)C[C@H]1N2C,14,-6,16,7,.,.
CCOP(=O)(OCC)C(Nc1ccccc1)c1cc(OC)ccc1OC (centres undefined),52*,17,-3,17,18,26
Cc1ccc(/C=C2\C(=O)ON=C2c2ccccc2)o1,53*,7,-31,27,-6,53*
SMILES,tim23-1 inh,TIM10 inh,NALP3 yeast inh,tim10-1 inh,NALP1 inh,tim23-1 confirm
N#C/C(=C\c1cccs1)C(=O)c1ccccc1Cl,62*,19,8,16,3,57*
Cc1nc(SCc2nc3cc(Cl)c(F)cc3[nH]2)c2oc3ccccc3c2n1,56*,35,34,33,.,50*
Cc1c(N2C(=O)/C(=C\c3ccccc3O)SC2=S)c(=O)n(-c2ccccc2)n1C,67*,32,14,24,24,63*
Cc1ccc(F)cc1NS(=O)(=O)c1ccc(Cl)s1,51*,28,-28,40,.,50*
Cc1ccc2cc(C#N)c(N3CCCN(C(=S)NCCCN(C)C)CC3)nc2c1,4,-2,23,4,-14,.
O=C(N/N=C/c1ccco1)c1ccc(Br)o1,-4,-21,5,-32,-4,.
O=C(Oc1ccc(=O)n(-c2ccccc2)n1)c1ccc(Cl)cc1,60*,24,-4,23,3,43*
O=C(c1ccc(Br)o1)N1CCN(Cc2ccccc2Cl)CC1,26,-1,16,5,5,.
CC(C)NC(=O)CSc1nc(N)c(NC(=O)c2ccco2)c(=O)[nH]1,12,0,6,0,8,.
CC(=O)c1ccccc1Oc1nc(CN2CCOCC2)nc2scc(-c3cccs3)c12,4,30,10,28,-18,.
Cc1cccc(Oc2sc(C(=O)c3ccccc3)c(N)c2C#N)c1,55*,31,18,33,-11,42*
O=[N+]([O-])c1ccc(/C=N/n2c(CO)nc3ccccc32)s1,14,0,13,4,28,.
O=C(Nc1cccc(-c2nnc(-c3ccccc3)o2)c1)c1ccc(Br)o1,73*,23,35,21,8,63*
Cn1c(=O)c2c(SCc3cccnc3)nc(C3CC3)nc2n(C)c1=O,50*,13,11,21,-14,42*
Cc1c(C(=O)N2CCCCC2)c(S(=O)(=O)NCCc2ccc(S(N)(=O)=O)cc2)c(C)n1C,-8,-5,8,3,5,.
COc1ccc(OC)c(NC(=O)c2csc(Cl)c2OC)c1,59*,26,22,23,4,44*
COc1ccc(-n2ncc3c2CC(C)(C)CC3NC(=O)C2=CC(=O)CC(C)(C)O2)cc1 (centres undefined),0,13,20,7,26,.
CC(=O)Nc1ccc(-c2cn3ccsc3n2)cc1,7,4,11,-14,-3,.
Cc1ccc(C)c(-c2csc(N/N=C/c3ccco3)n2)c1,56*,18,33,30,4,39*
Cc1nc(-c2ccc(NC(=O)C3CC3)cc2)cs1,54*,18,21,-7,17,40*
Cc1ccc(C(=O)N/N=C/c2ccc(-c3ccc(Br)cc3[N+](=O)[O-])o2)o1,50*,24,20,17,9,67*
COC(=O)N/N=C/c1ccc(-c2ccccc2Cl)o1,36,-8,30,-10,.,.
COc1ccc(C2CC(=O)Oc3cc4c(cc32)OCO4)cc1 (centres undefined),61*,6,.,14,.,49*
CC(C)c1ccc(NC(=O)C(c2ccccc2)N2CCC3(CC2)OCCO3)cc1 (centres undefined),52*,38,2,35,15,50*
COC(=O)[C@H](Cc1ccccc1)N1C/C=C\COc2c(Cl)cc(Cl)cc2S1(=O)=O,52*,-9,.,20,.,37
O=C(COc1ccc(Br)cc1)NCCCNC(=O)c1ccncc1,-12,-4,8,-19,-6,.
Cn1c(=O)c(C(=O)c2ccccc2)nc2ccccc21,10,-1,9,5,7,.
